Hit rate of the full screen: of about 5,500 compounds, about 2,000 (36%) were called active. Roughly 18% stayed inconclusive and do not appear here. Cut-off read from the data, not from the text of the source: active = normalized growth mostly below about 0.91 (no sharp cut-off); inconclusive = no clear call, values can overlap the other calls; inactive = mostly above about 0.92. The list shows a part of the results.
Test: chemical genetic growth profiling, strain panel (AID 1159580);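 note: tested at 20 µM; growth read once vehicle control cultures reached saturation at 30 °C; 1 = growth at the plate median or of vehicle wells; lower values mean less growth of the strain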
Conditions: growth OD

Measured: normalized growth

C=CC1=C(C(=O)O)N2C(=O)[C@@H](NC(=O)/C(=N/O)c3csc(N)n3)[C@H]2SC1
inactive: S. cerevisiae deletion strains, locus YJR066W, strain TOR1, hits give low values 0.95 | S. cerevisiae deletion strains, locus YJR075W, strain HOC1, hits give low values 1.01 | S. cerevisiae deletion strains, locus YKL009W, strain mrt4, hits give low values 0.995 | S. cerevisiae deletion strains, locus YKL068W, hits give low values 1 | S. cerevisiae deletion strains, locus YKL085W, strain MDH1 (second series), hits give low values 0.989 | S. cerevisiae deletion strains, locus YKL085W, strain MDH1, hits give low values 0.989 | S. cerevisiae deletion strains, locus YKL160W, strain elf1, hits give low values 1.02 | S. cerevisiae deletion strains, locus YKL190W, strain CNB1, hits give low values 1.02 | S. cerevisiae deletion strains, locus YKR001C, strain vps1, hits give low values 0.979 | S. cerevisiae deletion strains, locus YKR026C, strain gcn3, hits give low values 1.03 | S. cerevisiae deletion strains, locus YKR091W, strain srl3, hits give low values 1.02 | S. cerevisiae deletion strains, locus YLL001W, strain dnm1, hits give low values 1.02 | S. cerevisiae deletion strains, locus YLL026W, hits give low values 1.03 | S. cerevisiae deletion strains, locus YLL041C, strain sdh2, hits give low values 1.02 | S. cerevisiae deletion strains, locus YLR027C, strain aat2, hits give low values 1.02 | S. cerevisiae deletion strains, locus YLR039C, strain RIC1, hits give low values 1.04 | S. cerevisiae deletion strains, locus YLR058C, strain SHM2, hits give low values 0.996 | S. cerevisiae deletion strains, locus YLR102C, strain apc9, hits give low values 0.997 | S. cerevisiae deletion strains, locus YLR113W, strain HOG1, hits give low values 1.02 | S. cerevisiae deletion strains, locus YLR221C, strain rsa3, hits give low values 1.04 | S. cerevisiae deletion strains, locus YLR258W, strain gsy2, hits give low values 1.02 | S. cerevisiae deletion strains, locus YLR262C, strain YPT6 (second series), hits give low values 1.04 | S. cerevisiae deletion strains, locus YLR262C, strain YPT6, hits give low values 1.02 | S. cerevisiae deletion strains, locus YLR268W, strain sec22, hits give low values 1 | S. cerevisiae deletion strains, locus YLR320W, strain mms22, hits give low values 1.02 | S. cerevisiae deletion strains, locus YLR330W, strain CHS5, hits give low values 0.992 | S. cerevisiae deletion strains, locus YLR342W, strain FKS1 (second series), hits give low values 1.02 | S. cerevisiae deletion strains, locus YLR342W, strain FKS1, hits give low values 1.03 | S. cerevisiae deletion strains, locus YLR357W, strain rsc2, hits give low values 1.02 | S. cerevisiae deletion strains, locus YLR370C, strain arc18, hits give low values 1.02 | S. cerevisiae deletion strains, locus YLR371W, strain rom2, hits give low values 0.994 | S. cerevisiae deletion strains, locus YLR384C, strain iki3, hits give low values 1.02 | S. cerevisiae deletion strains, locus YLR418C, strain cdc73, hits give low values 0.998 | S. cerevisiae deletion strains, locus YML016C, strain PPZ1, hits give low values 0.987 | S. cerevisiae deletion strains, locus YML032C, strain rad52, hits give low values 1 | S. cerevisiae deletion strains, locus YML120C, strain ndi1, hits give low values 1.02 | S. cerevisiae deletion strains, locus YML124C, strain tub3, hits give low values 0.993 | S. cerevisiae deletion strains, locus YMR058W, strain fet3, hits give low values 1.01 | S. cerevisiae deletion strains, locus YMR078C, strain ctf18, hits give low values 0.989 | S. cerevisiae deletion strains, locus YMR125W, strain sto1, hits give low values 1.03 | S. cerevisiae deletion strains, locus YMR129W, hits give low values 1.01 | S. cerevisiae deletion strains, locus YMR205C, strain PFK2, hits give low values 1.03 | S. cerevisiae deletion strains, locus YMR223W, strain ubp8, hits give low values 0.994 | S. cerevisiae deletion strains, locus YMR231W, strain pep5, hits give low values 1.02 | S. cerevisiae deletion strains, locus YMR263W, strain SAP30, hits give low values 1.04 | S. cerevisiae deletion strains, locus YMR307W, strain GAS1, hits give low values 1.05 | S. cerevisiae deletion strains, locus YNL067W, strain RPL9B, hits give low values 1.08 | S. cerevisiae deletion strains, locus YNL071W, strain lat1, hits give low values 1.02 | S. cerevisiae deletion strains, locus YNL128W, strain TEP1, hits give low values 1.02 | S. cerevisiae deletion strains, locus YNL153C, strain GIM3, hits give low values 1 | S. cerevisiae deletion strains, locus YNL183C, strain NPR1, hits give low values 0.956 | S. cerevisiae deletion strains, locus YNL209W, strain ssb2, hits give low values 1.01 | S. cerevisiae deletion strains, locus YNL233W, strain BNI4, hits give low values 1 | S. cerevisiae deletion strains, locus YNL248C, strain rpa49, hits give low values 1.04 | S. cerevisiae deletion strains, locus YNL250W, strain rad50, hits give low values 0.99 | S. cerevisiae deletion strains, locus YNL271C, strain bni1, hits give low values 0.99 | S. cerevisiae deletion strains, locus YNL298W, strain CLA4, hits give low values 0.982 | S. cerevisiae deletion strains, locus YNL307C, strain MCK1, hits give low values 1.01 | S. cerevisiae deletion strains, locus YNL322C, strain KRE1 (second series), hits give low values 1.04 | S. cerevisiae deletion strains, locus YNL322C, strain KRE1, hits give low values 1 | S. cerevisiae deletion strains, locus YNR049C, strain mso1, hits give low values 1.02 | S. cerevisiae deletion strains, locus YNR052C, strain pop2, hits give low values 1 | S. cerevisiae deletion strains, locus YOL006C, strain TOP1, hits give low values 0.995 | S. cerevisiae deletion strains, locus YOL012C, strain htz1 1.75 | S. cerevisiae deletion strains, locus YOR001W, strain rrp6, hits give low values 1.03 | S. cerevisiae deletion strains, locus YOR061W, strain CKA2, hits give low values 0.994 | S. cerevisiae deletion strains, locus YOR069W, strain VPS5, hits give low values 0.998 | S. cerevisiae deletion strains, locus YOR070C, strain gyp1, hits give low values 1.01 | S. cerevisiae deletion strains, locus YOR080W, strain dia2, hits give low values 1.04 | S. cerevisiae deletion strains, locus YOR083W, strain WHI5, hits give low values 1.02 | S. cerevisiae deletion strains, locus YOR106W, strain vam3, hits give low values 1.03 | S. cerevisiae deletion strains, locus YOR136W, strain idh2, hits give low values 0.988 | S. cerevisiae deletion strains, locus YOR144C, strain elg1, hits give low values 0.979 | S. cerevisiae deletion strains, locus YOR184W, strain ser1, hits give low values 0.993 | S. cerevisiae deletion strains, locus YOR231W, strain MKK1, hits give low values 0.978 | S. cerevisiae deletion strains, locus YOR265W, strain rbl2, hits give low values 1.02 | S. cerevisiae deletion strains, locus YOR270C, strain vph1, hits give low values 1.03 | S. cerevisiae deletion strains, locus YOR290C, strain snf2, hits give low values 1.01 | S. cerevisiae deletion strains, locus YOR316C, strain cot1, hits give low values 0.994 | S. cerevisiae deletion strains, locus YPL051W, strain arl3, hits give low values 1.03 | S. cerevisiae deletion strains, locus YPL055C, strain LGE1, hits give low values 1.03 | S. cerevisiae deletion strains, locus YPL078C, strain atp4, hits give low values 1.02 | S. cerevisiae deletion strains, locus YPL106C, strain sse1, hits give low values 1.04 | S. cerevisiae deletion strains, locus YPL240C, strain hsp82, hits give low values 1.03 | S. cerevisiae deletion strains, locus YPL241C, strain CIN2, hits give low values 1.01 | S. cerevisiae deletion strains, locus YPL256C, strain CLN2, hits give low values 0.957 | S. cerevisiae deletion strains, locus YPR141C, strain kar3, hits give low values 0.984 | S. cerevisiae deletion strains, locus YPR163C, strain tif3, hits give low values 0.991 | S. cerevisiae deletion strains, locus YPR167C, strain met16, hits give low values 0.994 | S. cerevisiae deletion strains, strain wtn01, hits give low values 0.993 | S. cerevisiae strains, strain wild type, hits give low values 1.03

— PubChem BioAssay AID1159580 (chemical genetic matrix, 2015)
